Several values for one entry are separate records, joined by “and”; a condition that tells them apart may be missing. Equal entries are not always repeated. Out of some 5,500 compounds screened, about 2,000 (36%) were called active. Another 18% or so got no clear call; they are omitted. No stated cut-off is given here; in the data, active means normalized growth mostly below about 0.91 (no sharp cut-off); inconclusive means no clear call, values can overlap the other calls; inactive means mostly above about 0.92. The list shows a part of the results.
Test: chemical genetic growth profiling, strain panel (AID 1159580);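 further: tested at 20 µM; growth read once vehicle control cultures reached saturation at 30 °C; 1 = growth at the plate median or of vehicle wells; lower values mean less growth of the strain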
Settings: S. cerevisiae deletion strains, growth OD
[1] = locus YAL013W, strain DEP1, hits give low values
[2] = locus YBR229C, strain ROT2, hits give low values
[3] = locus YCL061C, strain MRC1, hits give low values
[4] = locus YDL101C, strain DUN1, hits give low values
[5] = locus YEL061C, strain CIN8, hits give low values
[6] = locus YGR078C, strain PAC10, hits give low values
[7] = locus YHR030C, strain SLT2, hits give low values
[8] = locus YJR043C, strain POL32, hits give low values
[9] = locus YLR039C, strain RIC1, hits give low values
[10] = locus YLR262C, strain YPT6, hits give low values
[11] = locus YNL128W, strain TEP1, hits give low values
[12] = locus YNL322C, strain KRE1, hits give low values
[13] = locus YPL055C, strain LGE1, hits give low values
[14] = locus YPL241C, strain CIN2, hits give low values
[15] = locus YDR150W, strain NUM1, hits give low values
[16] = locus YHR087W, strain rtc3, hits give low values
[17] = locus YJR075W, strain HOC1, hits give low values
[18] = locus YKL190W, strain CNB1, hits give low values
[19] = locus YLR058C, strain SHM2 (second series), hits give low values
[20] = locus YLR085C, strain ARP6, hits give low values
[21] = locus YML094W, strain GIM5, hits give low values
[22] = locus YMR219W, strain ESC1, hits give low values
[23] = locus YNL153C, strain GIM3, hits give low values
[24] = locus YNL298W, strain CLA4 (second series), hits give low values
[25] = locus YNR030W, strain Alg12, hits give low values
[26] = locus YPR135W, strain CTF4, hits give low values

Measured: normalized growth

NC(=O)N1c2ccccc2C=Cc2ccccc21
inactive: [1] 1 | locus YAL021C, strain ccr4, hits give low values 1.03 | locus YAL026C, strain drs2, hits give low values 1.02 | locus YAL030W, strain snc1, hits give low values 1.04 | locus YAL040C, strain CLN3, hits give low values 1.01 | locus YBL061C, strain skt5, hits give low values 1.03 | locus YBR009C, strain hhf1, hits give low values 1.02 | locus YBR021W, strain FUR4, hits give low values 1.03 | locus YBR023C, strain chs3, hits give low values 1.02 | locus YBR171W, strain sec66, hits give low values 1.03 | [2] 1.03 | locus YBR231C, strain swc5, hits give low values 1.04 | locus YBR279W, strain paf1, hits give low values 1.02 | locus YCL011C, strain gbp2, hits give low values 1.02 | locus YCL016C, strain dcc1, hits give low values 1.02 | locus YCL029C, strain bik1, hits give low values 1.01 | [3] 1.02 | locus YCL069W, strain vba3, hits give low values 1.03 | locus YCR088W, strain abp1, hits give low values 1.01 | locus YDL005C, strain med2, hits give low values 1.02 | locus YDL035C, strain GPR1, hits give low values 1.07 | locus YDL040C, strain nat1, hits give low values 1.03 | locus YDL074C, strain BRE1, hits give low values 1.03 | [4] 1.01 | locus YDL185W, strain tfp1, hits give low values 0.963 | locus YDL192W, strain arf1, hits give low values 0.996 | locus YDR001C, strain nth1, hits give low values 1.01 | locus YDR069C, strain doa4, hits give low values 1.04 | locus YDR101C, strain arx1, hits give low values 1.01 | locus YDR137W, strain rgp1, hits give low values 1.07 | locus YDR159W, strain sac3, hits give low values 1.03 | locus YDR162C, strain NBP2, hits give low values 1.03 | locus YDR195W, strain ref2 1.06 | locus YDR297W, strain sur2, hits give low values 1.02 | locus YDR318W, strain mcm21, hits give low values 1.01 | locus YDR334W, strain swr1, hits give low values 1.03 | locus YDR335W, strain msn5, hits give low values 1.02 | locus YDR363W, strain ESC2, hits give low values 1 | locus YDR388W, hits give low values 1.01 | locus YDR392W, strain spt3, hits give low values 0.984 | locus YDR502C, strain sam2, hits give low values 0.993 | locus YEL003W, strain gim4, hits give low values 1.02 | locus YEL037C, strain rad23, hits give low values 1.02 | locus YEL061C, strain CIN8 (second series), hits give low values 1.01 | [5] 1.01 | locus YER002W, strain NOP16, hits give low values 1.04 | locus YER015W, strain faa2, hits give low values 1.03 | locus YER016W, strain bim1, hits give low values 1.02 | locus YER110C, hits give low values 0.979 | locus YER111C, strain swi4, hits give low values 1.03 | locus YER155C, strain BEM2 (second series), hits give low values 1.01 | locus YER155C, strain BEM2, hits give low values 1.01 | locus YER167W, strain BCK2, hits give low values 1.01 | locus YFR010W, strain ubp6, hits give low values 1.05 | locus YGL078C, strain dbp3, hits give low values 0.991 | locus YGL086W, strain mad1, hits give low values 1.01 | locus YGL167C, strain pmr1, hits give low values 1.03 | locus YGL173C, strain kem1, hits give low values 1.04 | locus YGL227W, strain vid30, hits give low values 1.01 | locus YGL240W, strain doc1, hits give low values 1.02 | locus YGL248W, strain PDE1, hits give low values 1.05 | locus YGL253W, strain hxk2, hits give low values 1.01 | [6] 1.02 and 1.01 | locus YGR135W, strain pre9, hits give low values 0.99 | locus YGR252W, strain gcn5, hits give low values 1.06 | locus YHR013C, strain ard1, hits give low values 1.02 | locus YHR027C, strain rpn1, hits give low values 1.02 | [7] 1.01 and 1 | locus YHR079C, strain IRE1 (second series), hits give low values 0.98 | locus YHR079C, strain IRE1, hits give low values 0.99 | locus YHR094C, strain hxt1, hits give low values 1 | locus YHR129C, strain ARP1, hits give low values 0.997 | locus YHR142W, strain chs7, hits give low values 1.02 | locus YHR200W, strain rpn10, hits give low values 0.995 | locus YIL066C, strain RNR3, hits give low values 1.04 | locus YIL073C, strain SPO22, hits give low values 1.05 | locus YIL125W, strain kgd1, hits give low values 1 | locus YIR030C, strain dcg1, hits give low values 0.976 | locus YJL092W, strain hpr5, hits give low values 1.03 | locus YJL095W, strain BCK1 (second series), hits give low values 1.03 | locus YJL095W, strain BCK1, hits give low values 0.972 and 0.988 | locus YJL115W, strain asf1, hits give low values 1.03 | locus YJL129C, strain trk1, hits give low values 1.04 | locus YJL134W, strain LCB3, hits give low values 1.02 | locus YJL154C, strain vps35, hits give low values 1.01 | locus YJL164C, strain tpk1, hits give low values 1.01 | locus YJL166W, strain qcr8, hits give low values 1.02 | locus YJL168C, strain set2, hits give low values 0.994 | locus YJL187C, strain SWE1 (second series), hits give low values 1.02 | [8] 1.09 | locus YJR066W, strain TOR1, hits give low values 0.99 | locus YKL009W, strain mrt4, hits give low values 0.918 | locus YKL068W, hits give low values 1.01 | locus YKL085W, strain MDH1 (second series), hits give low values 0.986 | locus YKL085W, strain MDH1, hits give low values 0.986 | locus YKL160W, strain elf1, hits give low values 1.03 | locus YKR001C, strain vps1, hits give low values 0.989 | locus YKR026C, strain gcn3, hits give low values 1.01 | locus YKR091W, strain srl3, hits give low values 1.01 | locus YLL001W, strain dnm1, hits give low values 1.02 | locus YLL026W, hits give low values 1.03 | locus YLL041C, strain sdh2, hits give low values 1.02 | locus YLR027C, strain aat2, hits give low values 1.02 | [9] 1.09 | locus YLR058C, strain SHM2, hits give low values 1.01 | locus YLR102C, strain apc9, hits give low values 1.01 | locus YLR113W, strain HOG1, hits give low values 0.972 | locus YLR221C, strain rsa3, hits give low values 1.01 | locus YLR258W, strain gsy2, hits give low values 1.02 | locus YLR262C, strain YPT6 (second series), hits give low values 1.03 | [10] 1.1 | locus YLR268W, strain sec22, hits give low values 0.993 | locus YLR320W, strain mms22, hits give low values 1.03 | locus YLR330W, strain CHS5, hits give low values 1 | locus YLR342W, strain FKS1 (second series), hits give low values 1.12 | locus YLR342W, strain FKS1, hits give low values 1.03 | locus YLR357W, strain rsc2, hits give low values 1.09 | locus YLR370C, strain arc18, hits give low values 1.02 | locus YLR371W, strain rom2, hits give low values 0.994 | locus YLR384C, strain iki3, hits give low values 1.02 | locus YLR418C, strain cdc73, hits give low values 0.959 | locus YML016C, strain PPZ1, hits give low values 1.02 | locus YML032C, strain rad52, hits give low values 1 | locus YML120C, strain ndi1, hits give low values 1.03 | locus YML124C, strain tub3, hits give low values 0.998 | locus YMR058W, strain fet3, hits give low values 1.01 | locus YMR078C, strain ctf18, hits give low values 0.989 | locus YMR125W, strain sto1, hits give low values 1.03 | locus YMR129W, hits give low values 1.01 | locus YMR205C, strain PFK2, hits give low values 1.03 | locus YMR223W, strain ubp8, hits give low values 0.993 | locus YMR231W, strain pep5, hits give low values 1.03 | locus YMR263W, strain SAP30, hits give low values 1.01 | locus YMR307W, strain GAS1, hits give low values 1.18 | locus YNL067W, strain RPL9B, hits give low values 1.02 | locus YNL071W, strain lat1, hits give low values 1.02 | [11] 1 | locus YNL175C, strain NOP13, hits give low values 1.05 | locus YNL183C, strain NPR1, hits give low values 0.948 | locus YNL197C, strain WHI3, hits give low values 1.03 | locus YNL209W, strain ssb2, hits give low values 1.02 | locus YNL224C, strain SQS1, hits give low values 1.02 | locus YNL233W, strain BNI4, hits give low values 0.981 | locus YNL248C, strain rpa49, hits give low values 1.05 | locus YNL250W, strain rad50, hits give low values 0.98 | locus YNL271C, strain bni1, hits give low values 0.977 | locus YNL298W, strain CLA4, hits give low values 0.976 | locus YNL307C, strain MCK1, hits give low values 1 | locus YNL322C, strain KRE1 (second series), hits give low values 1.03 | [12] 1.01 | locus YNR049C, strain mso1, hits give low values 1.03 | locus YNR052C, strain pop2, hits give low values 0.994 | locus YOL006C, strain TOP1, hits give low values 1.02 | locus YOL012C, strain htz1 1.53 | locus YOL147C, strain pex11, hits give low values 0.998 | locus YOR001W, strain rrp6, hits give low values 1.04 | locus YOR061W, strain CKA2, hits give low values 1.01 | locus YOR069W, strain VPS5, hits give low values 1.04 | locus YOR070C, strain gyp1, hits give low values 1.03 | locus YOR080W, strain dia2, hits give low values 1.04 | locus YOR083W, strain WHI5 (second series), hits give low values 0.999 | locus YOR083W, strain WHI5, hits give low values 1.03 | locus YOR106W, strain vam3, hits give low values 1.04 | locus YOR136W, strain idh2, hits give low values 0.997 | locus YOR144C, strain elg1, hits give low values 1 | locus YOR184W, strain ser1, hits give low values 0.981 | locus YOR231W, strain MKK1, hits give low values 1 | locus YOR265W, strain rbl2, hits give low values 1.03 | locus YOR270C, strain vph1, hits give low values 1.1 | locus YOR290C, strain snf2, hits give low values 1.01 | locus YOR316C, strain cot1, hits give low values 0.998 | locus YPL051W, strain arl3, hits give low values 1.03 | [13] 1.01 | locus YPL078C, strain atp4, hits give low values 1.02 | locus YPL106C, strain sse1, hits give low values 1.05 | locus YPL240C, strain hsp82, hits give low values 1.02 | [14] 1.02 and 1.01 | locus YPL256C, strain CLN2, hits give low values 1 | locus YPR119W, strain clb2, hits give low values 0.996 | locus YPR141C, strain kar3, hits give low values 0.992 | locus YPR163C, strain tif3, hits give low values 1 | locus YPR167C, strain met16, hits give low values 0.991 | strain wtn01, hits give low values 1.01

Cc1ccc(N=Nc2c(C)[nH]n(C)c2=O)cc1
inactive: [4] 0.918 | [15] 0.92 | [6] 0.959 | [16] 0.974 | [17] 0.969 | [18] 0.946 | [19] 0.955 | [22] 0.964 | [23] 0.945 | [24] 0.87 | [12] 0.991 | [25] 0.897 | [13] 0.847
active: [1] 0.931 | [2] 0.921 | locus YDL134C, strain PPH21, hits give low values 0.886 | [5] 0.839 | [7] 0.433 | [8] 0.896 | [9] 0.332 | [20] 0.407 | [10] 0.352 | [21] 0.822 | [14] 0.82 | [26] 0.431

Cc1[nH]n(C)c(=O)c1N=Nc1ccc(Cl)cc1
active: [1] 0.892 | [2] 0.886 | [3] 0.864 | [4] 0.82 | [5] 0.598 | [6] 0.906 | [7] 0.143 | locus YJL187C, strain SWE1, hits give low values 0.875 | [18] 0.915 | [9] 0.342 | [19] 0.912 | [20] 0.115 | [10] 0.393 | [21] 0.764 | [22] 0.924 | [23] 0.894 | [24] 0.689 | [25] 0.881 | [14] 0.753 | [26] 0.242
inactive: [15] 0.835 | locus YGR229C, strain SMI1, hits give low values 0.979 | [16] 0.926 | [8] 0.945 | [17] 0.912 | [11] 0.965 | [12] 0.96 | [13] 0.78
